High-throughput results as filed in PubChem.
Most compounds without a hit are left out; they make up all but 13% or so of the library.
Sfp inh – qHTS Assay for Inhibitors of Bacillus subtilis Sfp phosphopantetheinyl transferase (PPTase); AID 1490, 2009; Biochemical Sfp PPTase activity, qHTS; Potency, µM, without a hit: largest response in the series, negative = inhibition, usual class: inhibitors; 310,000 compounds, 3.5% hits;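 further: the enzyme is Sfp with the accession as filed and its product quenches rhodamine fluorescence; potency means the concentration at half of the fitted maximal effect; 0% = enzyme reaction without inhibitor and -100% = no enzyme wells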
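Step 1, compound plus 15 nM Sfp-PPTase, 15 min, room temperature. Step 2, add rhodamine-CoA (5 uM) and BHQ-2-YbbR (12.5 uM). Step 3, read 525/598 nm fluorescence at 0 and 30 min.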
G9a inh – qHTS Assay for Inhibitors of Histone Lysine Methyltransferase G9a; Histone-lysine N-methyltransferase EHMT2 (Homo sapiens), Q96KQ7; G9a H3K9 monomethylation, AlphaScreen, 2 h; Potency, µM (highest dose often 102 µM), inactives show at the highest dose activity, negative = inhibition, hits mostly inhibitors; 350,000 compounds, 8.8% hits; further: potency means the concentration at half of the fitted maximal effect; on the % scale 0 is the no-effect control and ±100 the full control effect; nearly all actives have a fitted effect of over 75% in size
Target sequence (Q96KQ7 913-1193 limits assumed): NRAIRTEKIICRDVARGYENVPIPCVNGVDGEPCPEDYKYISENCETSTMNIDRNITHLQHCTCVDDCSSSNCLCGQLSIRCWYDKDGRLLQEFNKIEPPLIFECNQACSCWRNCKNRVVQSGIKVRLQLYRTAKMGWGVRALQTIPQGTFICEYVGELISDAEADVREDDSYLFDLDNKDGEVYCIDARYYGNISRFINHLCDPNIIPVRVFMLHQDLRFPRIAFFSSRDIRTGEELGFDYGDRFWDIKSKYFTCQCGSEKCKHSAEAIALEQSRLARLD
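Step 1: enzyme (final 20 nM) with compound, 15 min RT. Step 2: substrate peptide 500 nM and SAM 20 uM, 2 h RT. Step 3: anti-H3K9me1 antibody and AlphaScreen beads, 10 min, then plate read.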
JMJD2E inh – qHTS Assay for Inhibitors of Human Jumonji Domain Containing 2E (JMJD2E); Lysine-specific demethylase 4E (Homo sapiens), B2RXH2; JMJD2E catalytic domain, FDH-coupled NADH fluorescence (FDH is formaldehyde dehydrogenase); Potency, µM (titrated, usually from 57.1 µM), for inactives: at the highest dose activity change, negative = inhibition, hits mostly inhibitors; 230,000 compounds, 1.6% hits; active means well fitted inhibition curve with a large enough effect, not every such curve was filed as active; inconclusive means small, poorly fitted or top-dose-only effect, or another doubt; inactive means no such curve, though single readings can be large or run the other way;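 further: potency means the concentration at half of the fitted maximal effect; 0% = wells with enzyme and -100% = buffer wells without enzyme; nearly all actives have a fitted effect of over 50% in size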
Target sequence (B2RXH2 1-337 limits assumed): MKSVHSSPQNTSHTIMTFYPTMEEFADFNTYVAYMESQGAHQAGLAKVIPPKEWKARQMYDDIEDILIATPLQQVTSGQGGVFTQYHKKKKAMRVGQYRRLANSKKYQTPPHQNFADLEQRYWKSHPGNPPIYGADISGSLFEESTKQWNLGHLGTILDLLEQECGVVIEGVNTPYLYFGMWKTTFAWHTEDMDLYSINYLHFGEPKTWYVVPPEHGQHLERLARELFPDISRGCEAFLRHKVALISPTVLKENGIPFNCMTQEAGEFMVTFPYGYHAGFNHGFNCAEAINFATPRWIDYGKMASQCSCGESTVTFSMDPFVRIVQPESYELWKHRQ
miR-21 reporter – qHTS Assay for Modulators of miRNAs and/orActivators of miR-21 | HeLa miR-21 FLuc reporter, luciferase, 48 h | Potency, µM (top dose mostly 38.3 µM), for inactives: at the highest dose activity change, positive = activation, hits mostly activators | 340,000 tested, under 10 active | AID 2288, 2010;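 further: % of control where 0% means no effect; miR-21 action dims this reporter so a rising signal means less miR-21 action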
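HeLa cells endogenously expressing miR-21, stably carrying CMV-driven firefly luciferase with a downstream miR-21 binding site, 2000 cells/well. Titrations up to approximately 40 uM, 48 hours; luciferase luminescence read.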
ALDH1A1 inh – qHTS Assay for Inhibitors of Aldehyde Dehydrogenase 1 (ALDH1A1); Purified ALDH1A1, NADH fluorescence, propionaldehyde substrate; Aldehyde dehydrogenase 1A1 (Homo sapiens), P00352; Potency, µM (series often up to 75.3 µM), for the others: top-dose activity, negative = inhibition, hits mostly inhibitors; 220,000 compounds, 7.3% hits; active means well fitted inhibition curve with a large enough effect, not every such curve was filed as active; inconclusive means small, poorly fitted or top-dose-only effect, or another doubt; inactive means no such curve, though single readings can be large or run the other way;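 further: potency means the concentration at half of the fitted maximal effect; plate controls were no enzyme wells and a reference inhibitor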
Lamin A splicing – qHTS Assay for Modulators of Lamin A Splicing. 200,000 compounds, 0.01% hits. HeLa LMNA splicing GFP/RFP minigene ratio, 48 h. Potency, µM (highest dose often 46.1 µM), inactives show at the highest dose ratio change, negative = inhibition, usual class: inhibitors. AID 1487, 2009; active means well fitted inhibition curve with a large enough effect in the signal ratio, with a control signal flat, not every such curve was filed as active; inconclusive means small, poorly fitted or top-dose-only effect, or effect the other way, or a change in a side signal; the % refers to the signal ratio; further: potency means the concentration at half of the fitted maximal effect; on the % scale 0 is the no-effect control and ±100 the full control effect
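S3 HeLa stable clones carrying a lamin A-EGFP splicing minigene plus DsRed2 were seeded at 600 cells/well in Opti-MEM with 2% FBS, pin-dosed and incubated 48 h at 37°C. Acumen cytometry (488 nm) gave the GFP/RFP total-intensity ratio.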
The depositor's hits bear a star; [ ] = another dose, or the depositor's remark. Unless noted, the call rests on the fitted dose curve; in most records, active means well fitted curve in the direction sought with a large enough effect; inconclusive means small, poorly fitted or top-dose-only effect, or another doubt; inactive means no such curve, though single readings can be large; an effect the other way counts as inactive or inconclusive.

`COc1ccc(C(=O)N2CCN(c3ccccc3Cl)CC2)cc1S(=O)(=O)NC1CC1` gave G9a inh -9%[12.7 µM].
O=C(Nc1ccc(S(=O)(=O)N2CCOCC2)cc1)c1c(F)cccc1F was read as Sfp inh -28%, G9a inh 35µM* and miR-21 reporter -2%.
CN(C)S(=O)(=O)c1cccc(C(=O)OCC(=O)Nc2ccc3c(c2)OCCO3)c1 was read as G9a inh -23%[12.7 µM].
COc1ccc(C(=O)NCC(=O)OCC(=O)N2N=C(c3ccc(Cl)cc3)CC2c2ccco2)cc1OC (stereo not drawn) was read as Sfp inh 8%, G9a inh 20µM*, JMJD2E inh inconclusive, miR-21 reporter -7% and ALDH1A1 inh inconclusive.
`COC(=O)[C@H](COC(C)(C)C)NC(=O)O[C@@H]1C(=O)c2ccc(OC)cc2O[C@H]1c1ccc2c(c1)OCO2` gave Sfp inh -6%, JMJD2E inh -15% and ALDH1A1 inh -4%.
`Cc1ccc(-c2cc(C(=O)NN3CCOCC3)c3cc(Br)ccc3n2)o1` gave Sfp inh 25µM*, G9a inh inconclusive, JMJD2E inh inconclusive, miR-21 reporter 0%, ALDH1A1 inh inconclusive and Lamin A splicing 1%[46 µM].
`Cc1ccnc(Nc2nc(-c3c(C)nc4sccn34)cs2)c1` gave Sfp inh inconclusive, G9a inh inconclusive, JMJD2E inh inconclusive, miR-21 reporter 10%, ALDH1A1 inh 6% and Lamin A splicing inconclusive.
`O=C(NCc1n[nH]c(=S)n1-c1cccc(Cl)c1)c1cccs1` gave Sfp inh 12%, G9a inh 20µM*, JMJD2E inh -2%, miR-21 reporter 3%, ALDH1A1 inh 5% and Lamin A splicing -2%[46 µM].
`C=Cc1ccc(Cn2c(C(=O)O)c(CNCc3cc(OC)ccc3OC)c3ccc(C)cc32)cc1` gave G9a inh inconclusive and miR-21 reporter 0%.
`c1csc(-c2nnc(N3CCOCC3)c3ccccc23)c1` gave Sfp inh 10%, G9a inh 40µM*, JMJD2E inh -8%, miR-21 reporter -24%, ALDH1A1 inh inconclusive and Lamin A splicing -13%[46 µM].
For c1ccc(CNc2nc3ccccc3n2CCN2CCOCC2)nc1 the results were Sfp inh 89µM*, G9a inh -26%[59 µM], JMJD2E inh inconclusive, miR-21 reporter -8%, ALDH1A1 inh inconclusive and Lamin A splicing 6%.
Cc1nc2c(cc(Oc3ccc(S(=O)(=O)N4CCOCC4)cn3)c3ccsc32)s1 was read as Sfp inh inconclusive, G9a inh 71µM*, JMJD2E inh inconclusive, miR-21 reporter -9%, ALDH1A1 inh inconclusive and Lamin A splicing inconclusive.
C=CCn1c(SCC(=O)NCC2CCCO2)nc2scc(-c3ccco3)c2c1=O (stereo not drawn) was read as Sfp inh -97%, G9a inh inconclusive, JMJD2E inh 1%, miR-21 reporter 0%, ALDH1A1 inh 25µM* and Lamin A splicing -11%.
Screening CC1(C)Cc2cccc(Oc3cc(NN4CCCCC4)c([N+](=O)[O-])cc3[N+](=O)[O-])c2O1 returned Sfp inh 2%, G9a inh 35µM* and miR-21 reporter -4%.
Screening COc1cccc(Cn2c(=S)[nH]c3ccc(N4CCOCC4)cc3c2=O)c1 returned Sfp inh -17%, G9a inh 7%[12.7 µM], JMJD2E inh inconclusive, miR-21 reporter -32%, ALDH1A1 inh inconclusive and Lamin A splicing 14%.
Screening COc1ccccc1CNc1nc2ccccc2c2nc(-c3cccnc3)nn12 returned G9a inh 7%[59 µM] and miR-21 reporter 0%.
Screening COc1ccc(/C=N/N=C/c2ccc(OC)c(O)c2)cc1O returned Sfp inh -2%, G9a inh 3%[0.0925 µM], JMJD2E inh -3%, miR-21 reporter -3%, ALDH1A1 inh -13% and Lamin A splicing 5%.
Screening O=C(N/N=C/c1ccc(OCc2ccccc2)cc1)c1ccncc1 returned Sfp inh 14%, G9a inh -17%, JMJD2E inh -20%, miR-21 reporter -45% and ALDH1A1 inh inconclusive.
`Cc1ccc(-n2c(C)cc(C(=O)COc3c(CO)cc(F)cc3CO)c2C)cc1C` gave Sfp inh -13%, G9a inh -15%[59 µM], JMJD2E inh 1%, miR-21 reporter 23%, ALDH1A1 inh 1% and Lamin A splicing inconclusive.
Screening NC(=O)[C@@H]1CCNc2c(I)cc([N+](=O)[O-])cc2C(=O)N[C@@H](CO)C(=O)N[C@@H](Cc2ccc(O)cc2)C(=O)N1 returned Sfp inh -2%, G9a inh 10µM*, JMJD2E inh -1%, miR-21 reporter -4%, ALDH1A1 inh -6% and Lamin A splicing 3%.
Screening Cc1cccc2cc(C#N)c(NCCNC(=O)COc3ccccc3)nc12 returned Sfp inh 50µM*, G9a inh -45%, JMJD2E inh 6%, miR-21 reporter -1% and ALDH1A1 inh inconclusive.
For CN(CCOCCOc1ccc(F)cc1)Cc1ccccc1 the results were Sfp inh inconclusive, G9a inh inconclusive and miR-21 reporter -1%.
Screening COc1ccc(CC2(C)OC(c3ccccc3)=NN2C(C)=O)cc1 (stereo not drawn) returned Sfp inh -6%, G9a inh 18%[59 µM], JMJD2E inh inconclusive, miR-21 reporter 3%, ALDH1A1 inh inconclusive and Lamin A splicing 13%.
Screening COc1ccc(C(=O)COC(=O)CN2C(=O)c3ccccc3C2=O)c(OC)c1 returned Sfp inh 0%, G9a inh 4% and miR-21 reporter 1%.
Screening Cc1ccc(S(=O)(=O)N2CCCCC2CCNC(=O)C(=O)NCc2ccccc2)cc1 (stereo not drawn) returned G9a inh -12%[2.33 µM].
For COc1cc(C=C2C(=O)c3ccccc3C2=O)cc(OC)c1OC the results were Sfp inh 4%, G9a inh inconclusive, JMJD2E inh -26%, miR-21 reporter -38% and ALDH1A1 inh 1.6µM*.
`CC(=O)c1cc(CN2CCC(N3CCC(C(=O)NC(C)C)CC3)CC2)cs1` gave Sfp inh 19%, G9a inh 3%, JMJD2E inh -5%, miR-21 reporter 0%, ALDH1A1 inh 3% and Lamin A splicing 2%[46 µM].
Cc1cc(Br)c2c(c1)=C(c1sc(N3CCCCCC3)nc1O)C(=O)N=2 was read as Sfp inh 7%, G9a inh 7%[59 µM], JMJD2E inh 0%, miR-21 reporter -43%, ALDH1A1 inh 1% and Lamin A splicing 5%.
